Screening data from PubChem BioAssay.
An excerpt weighted towards active compounds, which were near 1.2% of everything screened.
RGS12 GoLoco inh – qHTS Assay for Inhibitors of RGS12 GoLoco Motif Activity (Red Fluorophore); Gai1:RGS12 GoLoco peptide FP, rhodamine, 10 min; Potency, µM (titrated, usually from 61.6 µM), without a hit: top-dose activity, negative = inhibition, most hits filed as inhibitors; 0.44% of 230,000 active; AID 880, 2007; active means well fitted inhibition curve with a large enough effect, not every such curve was filed as active; inactive means no such curve, though single readings can be large or run the other way; further: potency means the concentration at half of the fitted maximal effect; nearly all actives have a fitted effect of over 30% in size
GCN5L2 inh – qHTS Assay for Inhibitors of GCN5L2 | Histone acetyltransferase KAT2A (Homo sapiens), Q92830 | GCN5L2 HAT assay, ThioGlo1 CoA-SH fluorescence | Potency, µM (titrated, usually from 58.9 µM), for inactives: at the highest dose activity change, negative = inhibition, most hits filed as inhibitors | 0.21% of 390,000 active; further: potency means the concentration at half of the fitted maximal effect
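Enzyme at 20nM final was mixed with library compounds for 15 min at room temperature. Peptide H3(1-25) at 75uM, acetyl-CoA at 70uM and ThioGlo1 at 50uM were then added. Plates were read immediately and after 20 min (Ex340nm/Em540nm).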
Tb PGK inh – qHTS Assay to Find Inhibitors of Phosphoglycerate Kinase. Phosphoglycerate kinase, glycosomal (Trypanosoma brucei brucei), P07378. PGK/GAPDH coupled, Kinase-Glo luminescence, 60 min. Potency, µM (titrated, usually from 57.5 µM), for inactives: at the top dose activity change, negative = inhibition, usual class: inhibitors. 0.043% of 380,000 active. AID 602233, 2012; further: potency means the concentration at half of the fitted maximal effect; nearly all actives have a fitted effect of over 60% in size
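Recombinant glycosomal PGK reaction used 1,3-bisphosphoglycerate generated in-well by GAPDH (100nM final) in 100mM TEA pH 7.6, 5mM MgCl2, 0.01% Tween-20. After 60 minutes at room temperature, ATP was read by Kinase-Glo Plus luminescence end-point.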
Pin1 inhibitor – qHTS Assay to Find Inhibitors of Pin1; Pin1 FP peptide displacement, HiFluor488, 10 min; Potency, µM (titrated, usually from 115 µM), without a hit: at the top dose activity, negative = inhibition, most hits filed as inhibitors; 0.009% of 390,000 active; AID 504891, 2011; active means well fitted inhibition curve with a large enough effect in the polarisation, with a control signal flat, not every such curve was filed as active; inconclusive means small, poorly fitted or top-dose-only effect, or effect the other way, or a change in a side signal; inactive means no such curve, though single readings can be large or run the other way; the % refers to the polarisation; further: potency means the concentration at half of the fitted maximal effect
PI5P4Ka inh – qHTS for Inhibitors of phosphatidylinositol 5-phosphate 4-kinase (PI5P4K); PI5P4Kalpha enzyme, ADP-Glo luminescence, 60 min; active compounds read low; max response, %; Phosphatidylinositol 5-phosphate 4-kinase type-2 alpha (Homo sapiens), P48426; AID 652105, 2013; 1.2% of 330,000 active; active means max response of -50% or lower; inconclusive means between -30% and -50%; inactive means -30% or higher; further: value at the top dose of about 77 µM
Target sequence (P48426 whole entry, looked up): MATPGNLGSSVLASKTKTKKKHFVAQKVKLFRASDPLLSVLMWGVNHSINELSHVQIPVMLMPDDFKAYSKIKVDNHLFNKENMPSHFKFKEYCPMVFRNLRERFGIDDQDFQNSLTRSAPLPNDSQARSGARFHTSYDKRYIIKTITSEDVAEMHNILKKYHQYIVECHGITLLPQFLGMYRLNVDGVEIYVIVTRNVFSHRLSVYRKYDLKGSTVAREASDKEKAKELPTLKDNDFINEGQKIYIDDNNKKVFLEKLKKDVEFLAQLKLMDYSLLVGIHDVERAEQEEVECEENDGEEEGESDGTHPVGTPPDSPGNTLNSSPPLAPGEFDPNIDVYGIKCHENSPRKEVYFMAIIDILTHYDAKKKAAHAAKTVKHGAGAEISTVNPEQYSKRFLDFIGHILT
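Human PI5P4Kalpha with substrate in 0.038 M HEPES pH 7.4, 0.28 mM EGTA, 0.1% CHAPS, 5% DMSO; reaction started with 5 microM ATP (final), 60 min at room temperature. ADP formed read by ADP-Glo luminescence.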
PI4K2A block – qHTS for small molecular inhibitors of PI4K2A. 0.13% of 420,000 active. activity change, negative = inhibition, % at 76.9 µM. purified PI4K2A, ADP-Glo luminescence, 1 h; active compounds read low; in the data active means activity change below about -50%; inconclusive means mostly about -30% to -49%;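 further: -100% = wells without enzyme as full effect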
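Compounds are screened against recombinant PI4K2A using PI as substrate and ATP, the latter dispensed at 300 microM. Reactions run one hour at ambient temperature before ADP-Glo detection; full inhibition defined by wells lacking enzyme.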
ADP-Glo interf – qHTS for Inhibitors of PI5P4K: ADP-Glo counter assay | AID 743285, 2014 | shares compounds with PI5P4Ka inh | ADP-Glo detection counter-screen, luciferase luminescence, no enzyme | 1,100 tested, under 10 active | Potency, µM (titrated, usually from 76.9 µM), without a hit: at the top dose activity change, negative = inhibition, most hits filed as inhibitors
Active calls of the source: *; i = inactive; ? = inconclusive; nt = no result given; [ ] = dose if it differs, or a comment. Unless noted, the call rests on the fitted dose curve; in most records, active means well fitted curve in the direction sought with a large enough effect; inconclusive means small, poorly fitted or top-dose-only effect, or another doubt; inactive means no such curve, though single readings can be large; an effect the other way counts as inactive or inconclusive. Unless noted, on the % scale 0 is the no-effect control and ±100 the full control effect.

SMILES	RGS12 GoLoco inh	GCN5L2 inh	Tb PGK inh	Pin1 inhibitor	PI5P4Ka inh	PI4K2A block	ADP-Glo interf
Cc1ccccc1OCCn1c(CCNC(=O)C(C)(C)C)nc2ccccc21	nt	-12.8%	1.8%	1.8%	nt	-5.9	nt
COc1cccc(NC(=O)CN(C)C(=O)c2cc(-c3ccco3)nc3ccccc23)c1	nt	-9.4%	-16.5%	15.4%	-59.6*	-5.7	-8.7%
CC1CCCCC12NC(=O)N(CC(=O)Nc1sc3c(c1C(N)=O)CCC3)C2=O (stereo unspecified)	120.2%	-25.5%	i	?	-60.4*	-8.5	0.1%
NC(=O)[C@@H]1CC2(CC(c3cccc(NC(=O)COc4ccc(Cl)cc4)c3)=NO2)CN1C(=O)COc1ccc(Cl)cc1 (stereo partly specified)	3.7%	-26.1%	-2.2%	34.3%	-7.5	3.1	-9.3%
Cn1nnnc1Sc1ncnc2scc(-c3ccccc3C(F)(F)F)c12	nt	?	-2.3%	8.5%	nt	-11.9	1.9%
c1cnc2c(c1)ccc1cccnc12	6.2%[14.2 µM]	5.8%	-4.7%	2.0%	2.8	-1.4	nt
Cc1cc(-c2csc(N)n2)c(C)n1CCC(C)C	155.1%	-2.0%[0.501 µM]	-3.5%	?	-64.4*	?	-7.2%
N#CC1=C2Sc3ccccc3N2CCCC1=O	15.1%	-0.1%	4.9%	-0.3%	nt	-0.3	nt
CN(C)S(=O)(=O)c1cccc(N=C2NN=C(c3ccccc3)CS2)c1	-11.9%	4.2%	i	21.9%	-17.9	-8.7	nt
O=C(NCC1CC1)c1ccc(Nc2nc3ccc(Br)cc3[nH]2)cc1	-37.0%	-25.5%	-2.1%	-1.6%	-55.9*	-4.4	2.7%
N=C1/C(=C\c2ccc(-c3cc(Cl)cc(Cl)c3)o2)C(=O)N=C2SC=C(c3ccccc3)N12	28.8%	-1.8%	0.8%	18.4%	?	6.0	nt
Cc1cc(N2CCN(c3ccc(F)cc3)CC2)n2cnnc2n1	nt	-0.5%	0.8%	-6.1%	nt	-2.5	nt
O=C(NCc1ccccn1)[C@@H]1CCCN1C(=O)[C@@H]1CCCN1C(=O)c1c(F)cccc1F	nt	nt	nt	nt	-0.2	3.2	nt
O=C(NCc1ccccc1)C(c1ccc(-c2ccccc2)cc1)n1c(=O)c(-c2ccco2)nc2ccccc21 (stereo unspecified)	nt	nt	nt	nt	-73.0*	-20.8	-6.8%
CCOC(=O)C1=C(CN(CC)Cc2ccccc2)NC(=O)NC1c1ccc(Cl)cc1 (stereo unspecified)	nt	-9.9%	5.9%	4.1%	nt	1.3	nt
CCCOc1ccc(CSc2ncn[nH]2)cc1	-1.0%	-7.3%	i	5.2%	-70.7*	-5.1	3.2%
C/C(=N\Nc1ccccn1)c1cccs1	6.0%	-6.2%	-1.3%	-4.6%	-0.8	1.1	nt
Cc1c(NC(=O)COC(=O)C2(c3ccc(F)cc3)CCCC2)c(=O)n(-c2ccccc2)n1C	-8.2%	-4.0%	i	-12.3%	5.4	4.3	nt
CC(C)C(=O)Nc1ccccc1N1CCN(S(C)(=O)=O)CC1	-1.2%	-3.4%	i	-3.7%	0.0	-9.0	-5.4%
COc1ccc(NC(=O)CSC2=NN3CCCC(=O)N=C3S2)c(OC)c1	nt	-4.9%	2.6%	1.8%	8.6	1.9	nt
